This passage reports B-score results from PubChem BioAssay AID2553 (Johns Hopkins Ion Channel Center, 2010).

Structures are written as SMILES. Among all 310,000 compounds or so, about 3,300 (1.1%) were called active.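 Rule for the calls: active = B-score under library mean minus 3 SD, initial fluorescence not abnormally high, positive integrated signal ratio; inactive = the rest.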 This excerpt belongs to a sample that is enriched for actives.

The target of the assay is Short transient receptor potential channel 6 (Mus musculus) (UniProt Q61143). In words: mouse TRPC6 channel inhibitors, primary screen, cell-based, HEK293, membrane potential dye (AID 2553).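 For B-score: B-score derived from integrated fluorescence ratio over the kinetic read; more negative B-score means stronger inhibition of depolarization.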 The following applies: ACh-evoked depolarization, at 10 µM; hits give low values.
Chain of Short transient receptor potential channel 6 (Mus musculus) (Q61143 whole entry, looked up): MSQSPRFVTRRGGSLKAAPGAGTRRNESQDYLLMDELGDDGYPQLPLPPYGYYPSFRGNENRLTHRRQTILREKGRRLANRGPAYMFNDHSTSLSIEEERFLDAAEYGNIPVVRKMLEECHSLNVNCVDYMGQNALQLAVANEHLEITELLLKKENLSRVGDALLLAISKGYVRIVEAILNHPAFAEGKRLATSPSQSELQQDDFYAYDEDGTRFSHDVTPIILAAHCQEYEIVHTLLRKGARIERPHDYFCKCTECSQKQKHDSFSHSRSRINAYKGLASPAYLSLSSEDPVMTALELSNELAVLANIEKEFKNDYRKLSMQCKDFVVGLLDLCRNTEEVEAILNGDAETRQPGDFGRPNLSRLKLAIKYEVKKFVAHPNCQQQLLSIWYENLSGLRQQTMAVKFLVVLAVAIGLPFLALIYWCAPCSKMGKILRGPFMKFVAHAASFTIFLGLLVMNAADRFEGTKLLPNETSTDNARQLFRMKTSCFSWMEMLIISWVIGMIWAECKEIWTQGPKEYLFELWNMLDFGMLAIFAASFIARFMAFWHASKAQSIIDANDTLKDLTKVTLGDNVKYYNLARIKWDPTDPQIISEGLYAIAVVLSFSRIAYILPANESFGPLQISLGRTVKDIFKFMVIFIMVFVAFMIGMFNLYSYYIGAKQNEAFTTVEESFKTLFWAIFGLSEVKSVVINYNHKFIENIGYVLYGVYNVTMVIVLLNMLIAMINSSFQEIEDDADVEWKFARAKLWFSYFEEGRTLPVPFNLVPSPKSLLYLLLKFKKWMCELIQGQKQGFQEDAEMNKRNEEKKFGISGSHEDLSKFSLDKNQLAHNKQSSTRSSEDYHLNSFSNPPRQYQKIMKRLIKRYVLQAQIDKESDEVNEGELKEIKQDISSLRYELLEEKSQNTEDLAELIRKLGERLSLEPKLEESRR
`O=S(=O)(Nc1cccc(Oc2ccc(Cl)cc2)n1)c1ccc(F)cc1`: the B-score entry is “inactive”.

Turning to `COc1ccc([C@@H]2[C@@H]3C(=O)N(C(C)(C)C)C(=O)[C@@H]3[C@]3(Cc4ccccc4)C(=O)N(c4cccc(Br)c4)C(=O)N23)cc1`, the B-score entry was “inactive”.

For the compound `COc1ccc(Cl)cc1NC(=O)CCS(=O)(=O)c1cc2c(cc1C)NC(=O)CO2`, the B-score is -5.71 (active).

On to `NS(=O)(=O)c1ccc(CCNC(=O)CCCn2c(SCC(=O)N3CCCC3)nc3ccsc3c2=O)cc1`, for which the B-score entry was “inactive”.

As to `C=C(C)c1cccc(C(C)(C)NC(=O)NCCN(CC)CC)c1`, the B-score is -8.39 (active).

Turning to `COc1ccc(C(=O)N/N=c2\oc3ccccc3cc2C(N)=O)cc1`, the B-score entry was “inactive”.

With `Cc1ccc(CN2CCN(Cc3ccc4ncccc4c3)CC2CCO)cc1` (stereo not given), the B-score entry was “inactive”.

As to `COc1cc(/C=C/C(=O)N2c3ccccc3Sc3ccc(C(F)(F)F)cc32)cc(OC)c1OC`, the B-score result was “inactive”.

On to `COCCNc1ccc(-c2n[nH]c(=O)c3ccccc23)cc1[N+](=O)[O-]`, for which the B-score entry was “inactive”.

Take `O=C(O)C(c1ccccc1)C1(O)CCCCC1` (stereo not given): the B-score result was “inactive”.

For the compound `COc1ccc(NC(=O)CN2C(=O)C(c3ccccc3)=NC23CCCCCC3)cc1OC`, the B-score entry is “inactive”.

Regarding `CCOC(=O)c1c(/N=C/c2cc(C)ccc2O)sc2c1CCC2`, the B-score entry was “inactive”.

As for `O=C(Nc1cccc(Cl)c1)Nc1ccccc1NS(=O)(=O)c1cccs1`, the B-score was -5.11 (active).

For `CNC(=O)c1ccsc1NC(=O)c1ccc(S(=O)(=O)N2CCOCC2)cc1`, the B-score entry was “inactive”.

As for `O=C(Nc1cccc(Cl)c1)c1cc([N+](=O)[O-])ccc1N1CCN(CCO)CC1`, the B-score entry is “inactive”.

With `CC(C)(C)CN1CCNC(=O)C1CC(=O)NC1Cc2ccccc2C1` (stereo not given), the B-score entry is “inactive”.

Take `Cc1cc(NC(=O)C(C)SCC(=O)Nc2ccccc2N2CCCCC2)no1` (stereo not given): the B-score result is “inactive”.

As for `C/C(=N\NC(=O)C1(C)CC1(Br)Br)c1ccc(C)cc1C` (stereo not given), the B-score entry was “inactive”.

Turning to `CC(=O)Nc1ccc(S(=O)(=O)NC2(C(F)(F)F)C(=O)NC(C)=C2C#N)cc1` (stereo not given), the B-score result is “inactive”.

`CCOc1cc(-c2conc2N)cc(OCC)c1OCC`: the B-score entry was “inactive”.

Regarding `CCC(=O)N1CCCc2ccccc21`, the B-score entry is “inactive”.

Consider `Cc1nn(C)cc1C(=O)c1ccccc1`, for which the B-score entry was “inactive”.

Turning to `Cc1cccc(NS(=O)(=O)c2ccc(-c3cnc(C4CC4)o3)cc2)c1`, the B-score entry is “inactive”.

With `O=C(c1ccccc1F)N(Cc1ccccc1)Cc1ccccc1`, the B-score entry is “inactive”.

Turning to `CCC(C)(C)NC(=O)CN(C(=O)CCC(=O)Nc1cc(C)ccn1)c1ccc2c(c1)OCCO2`, the B-score result is “inactive”.

Regarding `CCOCCCNc1nc(-c2ccccc2)nc2ccccc12`, the B-score result was “inactive”.

Consider `CC(=O)NC(C)c1nc2ccccc2n1Cc1ccccc1F` (stereo not given), for which the B-score entry was “inactive”.

Turning to `Cc1ccc2c(c1)C1CN(C)CCC1N2C(=S)Nc1ccc(Cl)cc1Cl` (stereo not given), the B-score was -5.46 (active).

In the case of `CC(Nc1nc(N2CCN(CCO)CC2)nc2ccccc12)c1ccccc1` (stereo not given), the B-score entry is “inactive”.

For the compound `Cc1cc2c(=O)n(CC(=O)NCC(=O)Nc3ccc(C(C)C)cc3)cnc2s1`, the B-score entry was “inactive”.

As for `CC(=O)NS(=O)(=O)c1ccc2c(c1)Cc1cc(S(=O)(=O)NC(C)=O)ccc1-2`, the B-score entry is “inactive”.

Take `O=C(CN1CCN(C(=O)C2CCCO2)CC1)Nc1c(Cl)cccc1Cl` (stereo not given): the B-score entry is “inactive”.

As to `N=c1n(CCc2ccccc2)c2ccccc2n1Cc1ccccc1F`, the B-score is -5.3 (active).

With `O=C(NNS(=O)(=O)c1ccc(Cl)cc1)C1CCN(Cc2ccccc2)CC1`, the B-score is -7.9 (active).

Regarding `CCCCN(CCCC)CC(O)Cn1c2ccccc2c(=O)c2ccccc21` (stereo not given), the B-score was -5.74 (active).

Take `Cc1ccc(S(=O)(=O)N(Cc2ccccc2)c2ccccn2)cc1[N+](=O)[O-]`: the B-score result was “inactive”.

As for `CCOC(=O)N1CCN(C(=O)COc2ccc(Br)cc2)CC1`, the B-score result is “inactive”.

`O=C(O)CCCCCNc1ncnc2ccc(Br)cc12`: the B-score result is “inactive”.

Regarding `CC(=O)OC(C(=O)NC1CCCCC1)c1ccccc1` (stereo not given), the B-score entry was “inactive”.

With `O=C(CCCN1C(=O)c2cccc3cccc(c23)C1=O)N1CCN(Cc2ccc3c(c2)OCO3)CC1`, the B-score is -6.03 (active).

For `CC1=NN(c2ccccc2)C(=O)C1C(=O)c1ccc([N+](=O)[O-])cc1` (stereo not given), the B-score entry was “inactive”.

With `Cc1c(CCOC(=O)c2cc([N+](=O)[O-])ccc2Cl)sc[n+]1CCCCS(=O)(=O)[O-]`, the B-score result is “inactive”.

For the compound `Cc1nnc(C)n1/N=C/c1ccc(C(C)C)cc1`, the B-score entry is “inactive”.

`O=C(NCc1ccc2c(c1)OCO2)c1c(O)nc2sccn2c1=O`: the B-score result was “inactive”.

`CCC(C)(C)N=C(NC#N)Nc1cccnc1`: the B-score result was “inactive”.

Turning to `N=c1c2c(-c3ccccc3)c(-c3ccccc3)n(Cc3ccccc3)c2ncn1CCCO`, the B-score is -7.35 (active).

`O=C(Nc1cccc(Cl)c1N1CCOCC1)c1cccnc1`: the B-score entry was “inactive”.

Take `COCCCNCCOCCOc1ccc(Cl)cc1Br`: the B-score entry was “inactive”.

Regarding `COc1ccccc1OCCNCC(O)COc1cccc2[nH]c3ccccc3c12` (stereo not given), the B-score was -7.01 (active).

On to `CCCCOc1ccc(CSC(=N)N)cc1[N+](=O)[O-]`, for which the B-score was -6.92 (active).

As to `Cc1nc(C(=O)Nc2ccc(Cl)cc2)sc1C1(C)CC(c2ccccc2)=NO1` (stereo not given), the B-score entry is “inactive”.

For `CCN1CCN(C(C(=O)NC2CCCC2)c2cc3c(cc2[N+](=O)[O-])OCO3)CC1` (stereo not given), the B-score entry was “inactive”.

Consider `COCC1CCN(C(=O)C2CCC(=O)N(Cc3cccc(C(F)(F)F)c3)C2)CC1` (stereo not given), for which the B-score result is “inactive”.

Regarding `CC1CCN(c2ccc([N+](=O)[O-])c(SCCO)c2)CC1`, the B-score entry was “inactive”.

Turning to `Cc1cc(N2CCN(S(=O)(=O)c3ccc(C)c(C)c3)CC2)c2ccccc2n1`, the B-score was -5.95 (active).

As for `Cc1nc(N=C(N)N)nc2c(C)cccc12`, the B-score was -7.08 (active).

With `O=C(CN(C(=O)CCC(=O)Nc1nccs1)c1ccc(F)cc1)NCc1ccc2c(c1)OCO2`, the B-score entry was “inactive”.

For `COc1ccccc1C(=O)Nc1ccc(Nc2ccccc2)cc1`, the B-score entry was “inactive”.

Turning to `CCOc1ccc2nc(N(CCCN(C)C)C(=O)c3ccc(C(=O)c4ccccc4)cc3)sc2c1`, the B-score result was “inactive”.

As for `Cc1[nH]c2c(C(=O)N3CCCC(CCC(=O)NCc4ccccc4F)C3)cccc2c1C` (stereo not given), the B-score entry is “inactive”.

As for `Cc1ccccc1Cn1c(=O)[nH]c2ccccc21`, the B-score result was “inactive”.

In the case of `CCCCc1cc2c(s1)CCCC/C2=N/O`, the B-score entry was “inactive”.

On to `C=CC1=C(C(=O)O)N2C(=O)[C@@H](NC(=O)/C(=N/OCC(=O)O)c3csc(N)n3)[C@H]2SC1`, for which the B-score entry was “inactive”.

Turning to `CCc1ccc(NC(=O)Cn2ncn3c(cc4ccccc43)c2=O)cc1`, the B-score entry was “inactive”.

Regarding `O=C(c1ccc(CS(=O)(=O)c2ccccc2)o1)N1CCN(c2ccccc2)CC1`, the B-score result is “inactive”.
